Data on 21 compounds can be found in PubChem BioAssay (Tox21).

Inconclusive results are not listed. Entries that show only a call come without a potency. Calls of active or inactive are those of the source. The call rests on the fitted dose curve; in most records, active means well fitted activation curve with a large enough effect in the repeat runs; inconclusive means weak or mixed curves; inactive means flat fitted curve, though single readings scatter.
Potency means the concentration at half of the fitted maximal effect.

The nature of this experiment: A CellTox Green Cytotoxicity Assay to monitor cytotoxicity in HepG2 cells - 8 hour (AID 1224890). Further: nearly all actives have a fitted effect of over 45% in size. The settings on record: CellTox Green fluorescence; series mostly up to 76.8 µM. The method in brief: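 Real-time, homogeneous cytotoxicity readout: dead-cell DNA staining by CellTox Green in HepG2 monolayers, fluorescence measured at timed intervals up to 40 h of continuous compound exposure.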
With `CC(=O)OC1(c2ccccc2)CCN(CCc2ccccc2)CC1`, the Potency result is “inactive”. As to `CSCCCN=C=S`, the Potency result was “inactive”. Consider `CC(C)(C)c1ccc(CSc2cnn(C(C)(C)C)c(=O)c2Cl)cc1`, for which the Potency entry is “inactive”. Regarding `O=[N+]([O-])c1c2ccccc2cc2ccccc12`, the Potency entry was “inactive”. Then `O=C(CBr)c1ccc(O)cc1`, with “inactive”; and `CCCN(CCC)CCc1c[nH]c2ccccc12`, with “inactive”. `CC1CCC(C(C)C)C(OC(=O)c2ccccc2N)C1` (stereo unspecified): the Potency result is “inactive”. Take `CCOC(=O)c1ccccc1S(=O)(=O)NC(=O)Nc1nc(Cl)cc(OC)n1`: the Potency result was “inactive”.

For the compound `N#Cc1c(-c2ccc(Cl)cc2)[nH]c(C(F)(F)F)c1Br`, the Potency entry is “inactive”. Then `CC(C)(C)C(O)C(Oc1ccc(-c2ccccc2)cc1)n1cncn1` (stereo unspecified), with “inactive”. Turning to `CCC(C)c1cc([N+](=O)[O-])cc([N+](=O)[O-])c1OC(=O)C=C(C)C` (stereo unspecified), the Potency result is “inactive”.

For `COc1cccc2c1C(=O)c1c(O)c3c(c(O)c1C2=O)C[C@@](O)(C(=O)CO)CC3OC1CC(N2CCOC(OC)C2)C(O)C(C)O1` (stereo partly specified), the Potency was 21.3 µM (active).

For `[Cl][Sb]([Cl])[Cl]`, the Potency result was “inactive”.

`CCOP(=S)(OCC)OC(Cl)C(Cl)(Cl)Cl` (stereo unspecified): the Potency entry is “inactive”. Turning to `CC(=O)/C=C/c1ccc2c(c1)OCO2`, the Potency entry was “inactive”. With `CC(C)CC(C)Nc1ccc(Nc2ccccc2)cc1` (stereo unspecified), the Potency entry was “inactive”. Under `O=[N+]([O-])c1cc(Cl)ccc1Cl` stands “inactive”. Then `Nc1ccccc1C(=O)Oc1ccc2ccccc2c1`, with “inactive”. For `COC(=O)N(C(=O)N1CO[C@@]2(C(=O)OC)Cc3cc(Cl)ccc3C2=N1)c1ccc(OC(F)(F)F)cc1`, the Potency result was “inactive”.

Turning to `COc1ccc(OC)c(C=O)c1`, the Potency entry is “inactive”. Then `CCOP(=O)(NC(C)C)Oc1ccc(SC)c(C)c1` (stereo unspecified), with “inactive”.
